# Hits are enriched below; roughly 7.4% of the tested compounds scored in any of these assays.
# Rab9 promoter act = Rab9 promoter activation. Potency, µM (top dose mostly 9.22 µM), for inactives: at the top dose activation, negative = inhibition, most hits filed as activators. Huh7 Rab9 promoter-luciferase reporter, luminescence, 24 h. hit rate 2.8% among 320,000; further: % of control where 0% means no effect; nearly all actives have a fitted effect of over 60% in size
#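 Luminescence read-out: Huh7 cells stably expressing Rab9-luciferase, treated 24 h with compound at 37 °C, then lysed with luciferase reagent for 10 min at ambient before reading.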
# NPC1 promoter act = activators of NPC1 promoter. AID 485313. hit rate 2.4% among 320,000. Potency, µM (series often up to 9.22 µM), for the others: at the top dose activation, usual class: activators. Huh7 NPC1 promoter luciferase reporter, 24 h; further: % of control where 0% means no effect; nearly all actives have a fitted effect of over 60% in size
#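 NPC1 promoter–luciferase Huh7 cells; 24 h compound; luminescence.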
# ELG1 genotoxic = genotoxicity induction in ELG1-luciferase HEK293T cells; Potency, µM (top dose mostly 46 µM), inactives show at the highest dose activity change, positive = activation, most hits filed as activators; hit rate 1.3% among 330,000; HEK293T ELG1-luciferase reporter, luminescence, 16 h; AID 504466; further: % of control where 0% means no effect; nearly all actives have a fitted effect of over 60% in size
#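 Screening used a luciferase reporter fused to human ELG1 in HEK293T cells. Luminescence was read on a CCD plate imager after 16 hr exposure and 30 min ONE-Glo incubation.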
# FLuc counter = inhibits or activates purified firefly luciferase, miR-21 counter-screen; P08659; purified FLuc, Km substrates, luminescence inhibition; Potency, µM (titrated, usually from 57.5 µM), without a hit: at the top dose activity change, negative = inhibition, most hits filed as inhibitors; hit rate 6.9% among 360,000; AID 588342;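 further: plate controls were vehicle for no effect and reference inhibitor for full effect; nearly all actives have a fitted effect of over 55% in size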
# Target sequence (P08659 whole entry, looked up): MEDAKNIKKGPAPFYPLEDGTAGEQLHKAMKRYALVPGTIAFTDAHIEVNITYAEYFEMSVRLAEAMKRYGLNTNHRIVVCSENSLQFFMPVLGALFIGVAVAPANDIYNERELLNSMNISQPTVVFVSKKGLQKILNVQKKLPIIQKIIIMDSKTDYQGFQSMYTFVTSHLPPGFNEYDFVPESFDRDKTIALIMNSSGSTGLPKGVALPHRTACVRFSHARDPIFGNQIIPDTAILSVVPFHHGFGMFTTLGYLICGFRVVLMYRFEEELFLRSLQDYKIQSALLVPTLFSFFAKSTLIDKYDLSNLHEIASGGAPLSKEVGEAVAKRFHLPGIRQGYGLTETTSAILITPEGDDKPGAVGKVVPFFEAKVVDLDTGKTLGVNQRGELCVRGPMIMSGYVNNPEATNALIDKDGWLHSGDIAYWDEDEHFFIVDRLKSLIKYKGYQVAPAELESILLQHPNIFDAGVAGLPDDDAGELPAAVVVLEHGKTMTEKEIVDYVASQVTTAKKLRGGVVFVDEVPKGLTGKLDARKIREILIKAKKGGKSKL
#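 Biochemical qHTS of compounds, final roughly 60 µM downward over six points, against 10 nM purified firefly luciferase using Km concentrations of substrates (10 uM D-luciferin, 10 uM ATP) in Tris acetate pH 7.5 buffer; luminescence output.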
# SMN2 splice up = SMN2 splice variant enhancement. HEK293 SMN2-luciferase splicing reporter, luminescence, 30-36 h. Potency, µM (series often up to 46.1 µM), inactives show at the top dose activity change, positive = activation, hits mostly activators. hit rate 2.8% among 210,000. AID 1458; further: % of control where 0% means no effect; nearly all actives have a fitted effect of over 55% in size
#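 qHTS luciferase splicing reporter: luminescence rises when SMN2 exon 7 is included in transfected HEK293 cells. Compound exposure lasted 30-36 h at 37C, with 4.5 mM final sodium butyrate as control, followed by a ONE-Glo read.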
# * hit, by the source's call; u = inconclusive; x = no result given; [ ] = remark or other dose. The call rests on the fitted dose curve; in most records, active means well fitted curve in the direction sought with a large enough effect; inconclusive means small, poorly fitted or top-dose-only effect, or another doubt; inactive means no such curve, though single readings can be large; an effect the other way counts as inactive or inconclusive. Potency means the concentration at half of the fitted maximal effect.
SMILES,Rab9 promoter act,NPC1 promoter act,ELG1 genotoxic,FLuc counter,SMN2 splice up
Cn1c(=O)c2c(nc(Cc3ccccc3)n2CC(=O)O)n(C)c1=O,x,x,x,x,-10%[9.22 µM]
CCOc1nc(-c2ccccc2)ccc1-c1noc(-c2ccco2)n1,-10%,-9%,9%,-1%,-7%
O=C(Nc1cccc(F)c1)NC1CCCCC1,u,u,u,24µM*,18µM*
C/C(=N\Nc1nc(C(=O)O)cs1)c1ccccc1,17%,11%,3%,17µM*,22%
NC(=O)c1ccccc1N/C=C/C(=O)c1ccc(F)cc1,1µM*,0.71µM*,u,0.76µM*,18µM*
CCc1ccc(OCC(=O)Nc2cc3oc4ccccc4c3cc2OC)c(Br)c1,x,x,x,-3%,-1%
CCOc1ccc(/C=N/Nc2ccccn2)cc1OC,2.8µM*,u,21µM*,5.4µM*,14µM*
COc1cc(C#N)c(NS(=O)(=O)c2ccc3[nH]c(=O)sc3c2)cc1OC,-4%,1%,1%,-19%,x
O=C(/C=C/c1ccc(Br)cc1)c1ccc(NC2=NCCCS2)cc1,-4%,1%,-14%,u,x
CN1CCN(c2ccc(NC(=O)COc3ccccc3)cc2Cl)CC1,4µM*,4.5µM*,u,21µM*,x
Cc1ccc(C)c(NC(=O)/C(C#N)=C/c2ccc[nH]2)c1,14%,24%,0%,-4%,x
CCCCCOc1ccccc1CN1C(=O)C(=O)c2cc(C)ccc21,x,x,x,-17%,3%
O=C(OCC1CC(c2ccccc2)=NO1)c1ccco1 (configuration not stated),1%,-1%,2%,7.6µM*,x
CN(C)c1ccc(C(=O)OCC(=O)NCCNC(=O)COC(=O)c2ccc(N(C)C)cc2)cc1,1.4µM*,4µM*,u,4.8µM*,x
Cc1ccccc1C(=O)NNC(=O)C1CC(=O)N(Cc2ccccc2)C1 (configuration not stated),1%,1%,14%,-14%,x
CC(=O)c1c(CC(=O)O)[nH]n(-c2nc3ccccc3s2)c1=O,u,21%,10%,12µM*,-22%
N#Cc1ccc(CSc2nnc(-c3ccc(Br)cc3)o2)cc1,x,x,x,6%,-14%
COc1ccc(C(=O)CSc2nccn2C)cc1,3.5µM*,2.8µM*,23µM*,17µM*,x
CCC1CCCCN1CCCNC(=O)C1CCCN(S(=O)(=O)N2CC(C)CC(C)C2)C1 (configuration not stated),1%,1%,0%,-1%,x
CCc1ccc(C(=O)CSc2n[nH]c(-c3ccncc3)n2)cc1,-1%,-1%,-3%,24µM*,-9%
CCCNC(=O)[C@H]1O[C@@H]1C(=O)N[C@H](C(=O)N1CCC[C@H]1C(=O)OC)[C@@H](C)CC,x,x,x,x,-88%
CC1CCC2(CC1)NC(=O)N(CC(=O)Nc1ccc(C(N)=O)cc1)C2=O (configuration not stated),x,x,0%,x,x
O=C(CSc1nnc(NC(=O)c2cccc(Br)c2)s1)NCC1CCCO1 (configuration not stated),x,u,u,8.5µM*,x
CC(/C=N/NC(=O)Cc1cccs1)=C\c1ccccc1,3.5µM*,u,u,2.7µM*,x
O=c1c2ccccc2sn1-c1ccc(S(=O)(=O)N2CCCC2)cc1,21%,9%,0%,4.8µM*,-7%
SMILES,Rab9 promoter act,NPC1 promoter act,ELG1 genotoxic,FLuc counter,SMN2 splice up
CC12CCC(C(=O)Nc3nc4ccccc4s3)(OC1=O)C2(C)C (configuration not stated),u,u,u,17µM*,u
Cc1nc2nc(SCc3ccccc3)[nH]n2c(=O)c1CCC(C)C,-1%,-3%,1%,-2%,x
O=C(Cn1cnc2onc(-c3ccc(F)cc3)c2c1=O)Nc1ccc(F)c(Cl)c1,x,x,x,-11%,x
CN(C(=O)/C=C/c1ccco1)c1ccccc1C(=O)O,-9%,-3%,0%,-6%,x
Cc1ccc(NC(=O)c2ccc(Cl)c(NC(=O)c3cccs3)c2)cc1,9%,22%,3%,11µM*,x
CCc1ccc2oc(-c3ccc(NC(C)=O)cc3)nc2c1,0.63µM*,u,3.3µM*,1.9µM*,x
COc1ccc(NC(=O)/C=C/c2cccc(F)c2)cn1,2.2µM*,2µM*,u,7.6µM*,11µM*
Cc1ccc(-c2cc(C(=O)NCCc3ccccc3)c3ccccc3n2)cc1C,x,x,x,8.5µM*,x
Oc1ccc(N=Nc2cccc(Cl)c2)cc1C=Nc1ccc(N2CCOCC2)cc1,0%,13%,7%,-17%,-67%
Cc1ccc(NC(=O)c2ccc3c(c2)NC(=O)c2ccccc2S3)c(Cl)c1,x,x,x,-3%,-39%
CCCCOc1ccc(C(=O)N/C(=C/C=C/c2ccccc2)C(=O)O)cc1,-2%,0%,4%,15µM*,5%
Cc1ccc2nc(NC(=O)c3ccc(Cl)s3)sc2c1,0.56µM*,1µM*,4.6µM*,1.7µM*,13µM*
CC(C)OCCCNC(=O)c1ccc(CSc2nc3cccnc3n2Cc2ccccc2)cc1,x,x,x,-13%,x
COc1ccc(Cl)cc1C(=O)Nc1ccc(OCC(=O)N2CCOCC2)cc1,-4%,6%,-6%,u,x
Cc1cccc(NC(=O)/C(C#N)=C/c2ccc(C)o2)c1,x,x,x,9.5µM*,13µM*
C[C@H](NC(=O)Nc1ccccc1F)C(=O)O,-2%,-2%,1%,-1%,u
Cc1ccc(SCc2nc(N)nc(Nc3ccccc3C)n2)c(C)c1,5%,5%,2%,27µM*,-14%
O=C(/C=C/c1ccc2c(c1)OCO2)Nc1ccc(Cl)cn1,0.56µM*,1.1µM*,2.1µM*,1.9µM*,10µM*
COc1ccc(Cc2nc3ccc(C(=O)N4CCCC4)cc3o2)cc1,2.2µM*,3.2µM*,u,13µM*,x
CC(/C=C1\SC(=O)N(CCCC(=O)O)C1=O)=C\c1ccccc1,-30%[0.369 µM],-32%,-9%,5.4µM*,-76%
CCC(=O)n1nc(-c2ccco2)nc1SCc1ccccc1,9%,15%,u,15µM*,u
Cc1ccn2c(C(=O)N/N=C/c3ccc(CNC(=O)C(=O)Nc4ccc(C)c(C)c4)o3)c(C)nc2c1,-1%,1%,0%,6.7µM*,28%
COC(=O)c1ccc(CNC(=O)CSC2=NCCS2)cc1,0%,-1%,-3%,-6%,9%
O=C(c1ccncc1)c1ccc(NC(=O)c2cccs2)cc1,18%,7%,-5%,u,-33%
Cc1cc(=O)[nH]c(N=N/C(=N/Nc2ccccc2C)c2ccccc2)n1,-29%,-16%,4%,-20%,-94%
COc1ccc(CC(=O)O/N=C(\N)c2ccc(C)cc2)cc1,u,u,15%,17µM*,x
C/C(=N/NC(=O)c1ccc(Br)o1)c1cccs1,4µM*,2.5µM*,9.2µM*,17µM*,x
COC(=O)CN1C(=O)CSc2ccc(S(=O)(=O)Nc3ccccc3)cc21,x,x,x,-15%,x
CCC(C(=O)O)N1C(=O)/C(=C/C(C)=C/c2ccccc2)SC1=S (configuration not stated),4%,-5%,0%,-2%,x

# High-throughput results: PubChem BioAssay, National Center for Advancing Translational Sciences (NCATS)
